# Measured values published in PubChem BioAssay.
# Activity calls are given as the source filed them. How the calls were made is not given here. Non-standard residues stand in square brackets, D forms with d. Residues, ends and D or L forms follow the SMILES beside them. Groups on a side chain read outwards from the residue. *: point of attachment. X2 = CCC(C)C(N)C1=NC(C(=O)*)CS1; Orn = NCCC[CH](N)C(=O)O
# System: Aerobactin synthetase IucA (Klebsiella pneumoniae hvKP1)
# Test: IucA enzyme inhibition, primary screen, biochemical, Spectrum library (AID 1346200);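 further: 100% = wells without compound and 0% = wells lacking enzyme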
# Settings: malachite green pyrophosphate, A620, at 8 µM, hits give low values
row,Structure (SMILES),activity remaining
1,CC(=O)c1ccc2c(c1)N(CCCN(C)C)c1ccccc1S2,104% (inactive)
2,CC1(C)C=Cc2cc3ccc(=O)oc3cc2O1,119% (inactive)
3,CC(=O)O[C@]1(C(C)=O)CCC2C3C=C(Cl)C4=CC(=O)CC[C@]4(C)C3CC[C@@]21C (stereo not given in full),130% (inactive)
4,O=C(O)/C=C(\CC(=O)O)C(=O)O,89.8% (inactive)
5,C/C=C/CC(C)C(O)C1C(=O)NC(CC)C(=O)N(C)CC(=O)N(C)C(CC(C)C)C(=O)NC(C(C)C)C(=O)N(C)C(CC(C)C)C(=O)NC(C)C(=O)NC(C)C(=O)N(C)C(CC(C)C)C(=O)N(C)C(CC(C)C)C(=O)N(C)C(C(C)C)C(=O)N1C (stereo not given),113% (inactive)
6,CCC(Cc1c(I)cc(I)c(N)c1I)C(=O)O (stereo not given),103% (inactive)
7,C[C@H]1COc2c(N3CCN(C)CC3)c(F)cc3c(=O)c(C(=O)O)cn1c23,113% (inactive)
8,CCN(CC)CCOC(=O)C(c1ccccc1)c1ccccc1,112% (inactive)
9,CC[C@H]1OC(=O)[C@H](C)[C@@H](O[C@H]2C[C@@](C)(OC)[C@@H](O)[C@H](C)O2)[C@H](C)[C@@H](O[C@@H]2O[C@H](C)C[C@H](N(C)C)[C@H]2O)[C@](C)(O)C[C@@H](C)[C@@H]2N[C@@H](COCCOC)O[C@H]([C@H]2C)[C@]1(C)O,117% (inactive)
10,CC(C)C(C)/C=C/C(C)[C@H]1CCC2C3=CCC4CC(=O)CC[C@]4(C)C3CC[C@@]21C (stereo not given in full),92.7% (inactive)
11,Oc1cc(O)c2c(c1)O[C@H](c1cc(O)c(O)c(O)c1)[C@H](O)C2,116% (inactive)
12,O=C(O)c1cc(O)c2c(c1)[C@@H]([C@H]1c3cc(C(=O)O)cc(O)c3C(=O)c3c(O[C@H]4O[C@H](CO)[C@@H](O)[C@H](O)[C@H]4O)cccc31)c1cccc(O[C@H]3O[C@H](CO)[C@@H](O)[C@H](O)[C@H]3O)c1C2=O,98.9% (inactive)
13,CCC(C)C(N)C1=NC(C(=O)NC(CC(C)C)C(=O)NC(CCC(=O)O)C(=O)NC(C(=O)NCCCCC2NC(=O)C(CC(N)=O)NC(=O)C(CC(=O)O)NC(=O)C(Cc3cnc[nH]3)NC(=O)C(Cc3ccccc3)NC(=O)C(C(C)CC)NC(=O)C(CCCN)NC2=O)C(C)CC)CS1 (stereo not drawn) (cyclo(DNK([Ile-Glu-Leu-X2])[Orn]IFH); configuration not given here),123% (inactive)
14,Cc1cc(-c2ccccc2)nnc1NCCN1CCOCC1,110% (inactive)
15,COc1ccc(-c2cc(=O)c3c(O)c(OC)c(OC)c(OC)c3o2)cc1,93% (inactive)
16,OCC(O)C(O)C(O)C(O)C(O)CO (stereo not given),93% (inactive)
17,C/C=C1\[C@H]2C=C(C)C[C@]1(N)c1ccc(=O)[nH]c1C2,122% (inactive)
18,O=c1c(O)cc([C@H]2Oc3cc(O)cc(O)c3C[C@H]2O)cc2c([C@H]3Oc4cc(O)cc(O)c4C[C@@H]3O)cc(O)c(O)c12,104% (inactive)
19,CC(=O)O[C@@H]1CC(=O)[C@@]2(C)C(CC(=O)[C@]3(C)C2CC[C@@]2(C)[C@H](c4ccoc4)OC(=O)C4OC423)C1(C)C (stereo not given in full),92.3% (inactive)
20,CC1=NN(c2ccccc2)C(=O)C1,120% (inactive)

row,Structure (SMILES),activity remaining
1,CC(C)Oc1ccc2c(=O)cc(-c3ccccc3)oc2c1,114% (inactive)
2,O=C(O)CCCc1ccccc1,111% (inactive)
3,NC(=NCCC[C@H](N)C(=O)O)NC(CCC(=O)O)C(=O)O (stereo not given in full),107% (inactive)
4,OC[C@H]1O[C@@](CO)(O[C@@H]2O[C@H](CO)[C@@H](O)[C@H](O)[C@H]2O)[C@@H](O[C@@H]2O[C@H](CO)[C@@H](O)[C@H](O)[C@H]2O)[C@@H]1O,82.4% (inactive)
5,CC(=O)OC[C@H]1O[C@@H](Oc2cc(OC(C)=O)c3c(=O)cc(-c4ccc(OC(C)=O)cc4)oc3c2)[C@H](OC(C)=O)[C@@H](OC(C)=O)[C@@H]1OC(C)=O,92.5% (inactive)
6,CN(C)CCOc1ccc(/C(=C(/CCCl)c2ccccc2)c2ccccc2)cc1,112% (inactive)
7,COc1ccnc(CS(=O)c2nc3ccc(OC(F)F)cc3[nH]2)c1OC (stereo not given),127% (inactive)
8,CCCCCCCCCCCCCCCC(=O)OC[C@H](NC(=O)C(Cl)Cl)[C@H](O)c1ccc([N+](=O)[O-])cc1,95.5% (inactive)
9,OCCN1C[C@@H](O)[C@@H](O)C(O)C1CO (stereo not given in full),114% (inactive)
10,C[C@@H]1O[C@@H](O[C@H]2[C@H](Oc3cc(O)c4c(=O)cc(-c5ccc(O)cc5)oc4c3)O[C@H](CO)[C@@H](O)[C@@H]2O)[C@H](O)[C@H](O)[C@H]1O,90.6% (inactive)
11,COc1c(C(C)C)oc2cc3oc(=O)ccc3cc12,102% (inactive)
12,C=CCSCC1Nc2cc(Cl)c(S(N)(=O)=O)cc2S(=O)(=O)N1 (stereo not given),91.6% (inactive)
13,CCc1cc(C(N)=S)ccn1,105% (inactive)
14,CO[C@@H]1[C@@H](OC(N)=O)[C@@H](O)[C@H](Oc2ccc3c(O)c(NC(=O)c4ccc(O)c(CC=C(C)C)c4)c(=O)oc3c2C)OC1(C)C,129% (inactive)
15,COc1ccc(CC(=O)c2ccc(O)cc2O)cc1,111% (inactive)
16,COc1ccc(C[C@H](N)C(=O)N[C@@H]2[C@@H](CO)OC(n3cnc4c(N(C)C)ncnc43)[C@@H]2O)cc1 (stereo not given in full),87.5% (inactive)
17,COc1ccc2c(c1)OCC(Cc1ccc(OC)c(OC)c1)C2=O (stereo not given),95.4% (inactive)
18,CN1CCC(OC(c2ccccc2)c2ccccc2)CC1,108% (inactive)
19,C[n+]1c2cc(N)ccc2cc2ccc(N)cc21,111% (inactive)
20,COC1=CC(=O)C(C(=O)c2ccccc2)=CC1=O,93.6% (inactive)
